Experimental data as given in PubChem BioAssay.
Results with a measured potency or affinity are listed apart. Records with an inconclusive call do not appear. Values without a mark were called inactive. How the calls were made is not given here.

experiment: OVCAR-3 cell viability loss – plate reader, dry powder samples, PAX8 inhibitor project, dose response (AID 743044); conditions: NIH:OVCAR-3 ovarian cancer cell viability; max activity: at 35 µM, active compounds read low unless noted; series mostly up to 50 µM

Structure (SMILES) | max activity
Cc1ccc(S(=O)(=O)N(C)C[C@@H]2Oc3cc(C#Cc4ccncc4)ccc3S(=O)(=O)N([C@@H](C)CO)C[C@H]2C)cc1 | -28.9% [at 16 µM, active compounds read low]
C[C@H]1CN([C@@H](C)CO)C(=O)c2cccc(NC(=O)Nc3ccc(F)cc3)c2O[C@H]1CN(C)C(=O)Nc1ccc(C(F)(F)F)cc1 | 10.2% [at 0.26 µM, active compounds read low]
COc1ccc(-c2ccc3c(c2)[C@@H]2[C@@H](CCN2C(=O)C2CCCC2)[C@H](CO)N3C)cc1 | -19.3% [at 18 µM, active compounds read low]
C[C@@H]1CCCCO[C@H](CN(C)Cc2ccc(Cl)c(Cl)c2)[C@H](C)CN([C@@H](C)CO)C(=O)c2cc(NC(=O)Nc3ccc(F)cc3)ccc2O1 | 22.7% [at 8 µM, active compounds read low]
COc1ccccc1-c1ccc2c(c1)O[C@H](CN(C)Cc1ccc3c(c1)OCO3)[C@H](C)CN([C@@H](C)CO)S2(=O)=O | 20.4% [at 4.2 µM, active compounds read low]
Cc1ccc(S(=O)(=O)N(C)C[C@@H]2Oc3c(NC(=O)c4ccc(-c5nccs5)cc4)cccc3C(=O)N([C@@H](C)CO)C[C@@H]2C)cc1 | 61.7% [at 0.26 µM, active compounds read low]
CCCN1[C@H](C(=O)N2CCOCC2)[C@@H](CO)[C@@H]2Cn3c(ccc(/C=C/c4ccccc4)c3=O)[C@@H]21 | -10.3% [at 0.5 µM, active compounds read low]
C[C@@H]1CCCCO[C@@H](CN(C)Cc2ccc(C(F)(F)F)cc2)[C@H](C)CN([C@@H](C)CO)C(=O)c2cc(NS(=O)(=O)c3ccccc3)ccc2O1 | 11.3% [at 2.1 µM, active compounds read low]
O=C(C[C@H]1C[C@@H]2c3cc(NC(=O)Nc4ccc(C(F)(F)F)cc4)ccc3O[C@@H]2[C@@H](CO)O1)NCCc1ccccc1 | -7.36% [at 8 µM, active compounds read low]
C[C@@H]1CN([C@@H](C)CO)C(=O)c2cc(NC(=O)c3ccccc3)ccc2O[C@@H](C)CCCCO[C@H]1CN(C)Cc1ccc(C(F)(F)F)cc1 | -28.2% [at 0.26 µM, active compounds read low]
CC(C)CC#Cc1ccc2c(c1)O[C@H](CN(C)S(=O)(=O)c1ccc(F)cc1)[C@H](C)CN([C@@H](C)CO)S2(=O)=O | -39.6%
C[C@@H]1CN([C@H](C)CO)C(=O)c2cc(NS(=O)(=O)c3ccc(F)cc3)ccc2O[C@@H]1CN(C)Cc1ccc(C(F)(F)F)cc1 | -4.85%
O=C(Nc1cccc(F)c1)N1CCCCN2[C@@H](CO)[C@@H](c3ccc(-c4ccncc4)cc3)[C@@H]2C1 | 12.6% [at 1 µM, active compounds read low]
C[C@@H]1CCCCO[C@H](CN(C)C(=O)c2ccccc2)[C@@H](C)CN([C@@H](C)CO)C(=O)c2cc(NC(=O)Nc3ccc(C(F)(F)F)cc3)ccc2O1 | 20.2% [at 2.1 µM, active compounds read low]
COc1ccc(S(=O)(=O)N2CCCCN3[C@H](C2)[C@H](c2ccc(C#CC(C)C)cc2)[C@@H]3CO)cc1 | -13.1% [at 8 µM, active compounds read low]
C[C@H](CO)N1C[C@H](C)[C@H](CN(C)Cc2ccc3c(c2)OCO3)OCCCC[C@H](C)Oc2ccc(NS(=O)(=O)c3ccc(Cl)cc3)cc2C1=O | 2.84%
C[C@@H]1CCCCO[C@H](CN(C)C(=O)Cc2ccccc2)[C@H](C)CN([C@@H](C)CO)C(=O)c2cc(NC(=O)Nc3ccc(C(F)(F)F)cc3)ccc2O1 | 13.6%
COc1ccc(S(=O)(=O)Nc2ccc3c(c2)C(=O)N([C@H](C)CO)C[C@@H](C)[C@H](CN(C)S(=O)(=O)c2ccc(F)cc2)OCCCC[C@H](C)O3)cc1 | -24.5%
C[C@H](O)C#Cc1ccc2c(c1)O[C@@H](CN(C)Cc1ccc(-c3ccccc3)cc1)[C@@H](C)CN([C@@H](C)CO)S2(=O)=O | -22.5%
C[C@@H]1CN([C@H](C)CO)C(=O)c2cc(NC(=O)Nc3ccc(C(F)(F)F)cc3)ccc2O[C@@H](C)CCCCO[C@H]1CN(C)C(=O)Nc1ccc(F)cc1 | -1.73%

Structure (SMILES) | max activity
C[C@H]1CN([C@@H](C)CO)C(=O)c2ccccc2-c2ccccc2CO[C@H]1CN(C)S(=O)(=O)c1ccc(C(F)(F)F)cc1 | 11.8% [at 4.2 µM, active compounds read low]
C[C@@H]1CN([C@@H](C)CO)C(=O)Cc2cc(NC(=O)Nc3ccc(F)cc3)ccc2O[C@H]1CN(C)Cc1ccc(Cl)c(Cl)c1 | 11.5% [at 4.2 µM, active compounds read low]
C[C@@H]1CN([C@@H](C)CO)S(=O)(=O)c2ccc(C#C[C@@H](C)O)cc2O[C@@H]1CN(C)Cc1ccc(-c2ccccc2)cc1 | -11.9% [at 16 µM, active compounds read low]
Cc1ccc(S(=O)(=O)N(C)C[C@H]2Oc3ccc(NC(=O)Nc4ccc(C(F)(F)F)cc4)cc3CC(=O)N([C@H](C)CO)C[C@@H]2C)cc1 | 49.2% [at 16 µM, active compounds read low]
C[C@@H]1CN([C@H](C)CO)C(=O)c2cc(NC(=O)Nc3ccc(F)cc3)ccc2O[C@@H](C)CCCCO[C@H]1CN(C)C(=O)Nc1ccc(F)cc1 | 13.6%
C[C@@H]1CCCCO[C@@H](CN(C)C(=O)Nc2ccc(C(F)(F)F)cc2)[C@H](C)CN([C@H](C)CO)C(=O)c2cc(NS(=O)(=O)c3ccccc3)ccc2O1 | 50.6% [at 8 µM, active compounds read low]
CN1c2ccc(-c3ccc(C#N)cc3)cc2[C@@H]2[C@@H](CCN2C(=O)NC2CCCCC2)[C@@H]1CO | -6.17% [at 4.2 µM, active compounds read low]
CN1c2ccc(C3=CCCCC3)cc2[C@H]2[C@H](CCN2C(=O)NC2CCCCC2)[C@@H]1CO | 17.4% [at 0.56 µM, active compounds read low]
C[C@@H]1CCCCO[C@@H](CN(C)Cc2ccc(Cl)c(Cl)c2)[C@H](C)CN([C@H](C)CO)C(=O)c2cc(NS(=O)(=O)c3ccc(F)cc3)ccc2O1 | -22%
C[C@@H]1CN([C@@H](C)CO)C(=O)Cc2cc(NC(=O)Nc3ccc(C(F)(F)F)cc3)ccc2O[C@H]1CN(C)Cc1ccc(Oc2ccccc2)cc1 | -19.5%
Cc1ccc(S(=O)(=O)Nc2ccc3c(c2)C(=O)N([C@@H](C)CO)C[C@H](C)[C@H](CN(C)Cc2ccc(C(F)(F)F)cc2)OCCCC[C@@H](C)O3)cc1 | 9.21%
CCCC#Cc1ccc2c(c1)O[C@H](CN(C)Cc1ccccc1)[C@@H](C)CN([C@H](C)CO)S2(=O)=O | 7.94% [at 1 µM, active compounds read low]
Cc1ccc(S(=O)(=O)N(C)C[C@@H]2OCCCC[C@H](C)Oc3ccc(NS(=O)(=O)c4ccc(F)cc4)cc3C(=O)N([C@H](C)CO)C[C@H]2C)cc1 | -6.55%
COc1ccc(S(=O)(=O)N(C)C[C@H]2Oc3ccc(NC(=O)Nc4ccc(C(F)(F)F)cc4)cc3CC(=O)N([C@H](C)CO)C[C@@H]2C)cc1 | 26.7% [at 16 µM, active compounds read low]
CNC[C@@H]1Oc2cc(C#CC3CCCCC3)ccc2S(=O)(=O)N([C@@H](C)CO)C[C@@H]1C | 17.9% [at 0.26 µM, active compounds read low]
C[C@@H]1CCCCO[C@H](CN(C)C(=O)Nc2ccc(C(F)(F)F)cc2)[C@H](C)CN([C@@H](C)CO)C(=O)c2cc(NS(=O)(=O)c3ccc(Cl)cc3)ccc2O1 | -7.31%
CO[C@H]1CN(C)C(=O)c2cc(NC(=O)c3nc4ccccc4s3)ccc2OC[C@H](C)N(Cc2cccnc2)C[C@H]1C | 15.1% [at 0.26 µM, active compounds read low]
C[C@H](CO)N1C[C@H](C)[C@H](CN(C)S(=O)(=O)c2cccs2)OCCCC[C@H](C)Oc2ccc(NC(=O)NC3CCCCC3)cc2C1=O | 9.21% [at 0.26 µM, active compounds read low]
C[C@H](CO)N1C[C@H](C)[C@H](CN(C)C(=O)NC2CCCCC2)Oc2cc(C#Cc3cccc(F)c3)ccc2S1(=O)=O | 16.5% [at 0.5 µM, active compounds read low]
